Data: PubChem BioAssay (Tox21)
Records with an inconclusive call do not appear. Entries that show only a call come without a potency. The source made the active and inactive calls. The call rests on the fitted dose curve; in most records, active means well fitted activation curve with a large enough effect in the repeat runs; inconclusive means weak or mixed curves, or effect the other way; inactive means no such curve, though single readings can be large or run the other way.

Experiment: qHTS assay to identify small molecule agonists of the estrogen related receptor signaling pathway with the pleiotropic PPARgamma coactivator (PGC) from Tox21 10K library (AID 1224842); further: nearly all actives have a fitted effect of over 15% in size
Conditions: PGC/ERR reporter cell line, luciferase ONE-Glo, 18 h; series mostly up to 92.4 µM
Text: National Center for Advancing Translational Sciences [NCATS] NIH Chemical Genomics Center [NCGC] U.S. Environmental Protection Agency [EPA] National Institutes of Environmental Health Sciences [NIEHS] National Toxicology Program [NTP] Assay overview: Estrogen related receptors (ERRs), the first orphan nuclear receptors discovered, play an important role in the control of cellular energy metabolism. ERRs are required for high-energy production in response to the environmental challenges. The pleiotropic PPARgamma coactivator (PGC) is a major partner of ERR and a key regulator in energy homeostasis. Together they have been implicated in the etiology of metabolic disorders such as Type 2 diabetes and metabolic syndrome. ERR-alpha was also identified as an adverse marker for breast cancer progression; ERR-alpha-positive tumors have a poor prognosis. To screen and to identify environmental compounds that perturb the PGC/ERR signaling pathways could provide valuable information for potential therapeutic or preventive measures in the treatment of metabolic disease. For identifying PGC/ERR agonists, PGC/ERR cell line (provided by NTP) has been used to screen Tox21 10K library.
Assay Protocol Summary: The PGC/ERR cells were dispensed at 2,000 cells/5 ul/well in 1536-well white plates using a Multidrop dispenser. After the assay plates were incubated at a 37 C/5% CO2 incubator for 6 hours, 23 nL of compounds dissolved in DMSO, positive and negative controls or DMSO only was transferred to the assay plate by a pin tool. The plates were incubated at 37 C for 18 hours. 4 ul/well of One-Glo reagent was added into the assay plates using a Flying Reagent Dispenser. After 30-minute incubation at room temperature, the luminescence intensity in the plates was measured using a ViewLux plate reader.
Potency means the concentration at half of the fitted maximal effect.

Question: Which Potency does the source give for `Cc1cc(S(=O)(=O)O)ccc1N=Nc1c(O)ccc2ccccc12` here?
Answer: Its Potency is “inactive”.

Question: For `O=C(N[C@@H](c1ccccc1)[C@@H]1CCCCN1)c1cccc(C(F)(F)F)c1Cl`, which Potency is on record?
Answer: Its Potency is “inactive”.

Question: Which Potency does the source give for `O=[N+]([O-])c1cccc(S(=O)(=O)NCCNS(=O)(=O)c2cccc([N+](=O)[O-])c2)c1` here?
Answer: The Potency was “inactive”.

Question: Which Potency does the source give for `O=C(CCC1CCN(Cc2ccccc2)CC1)c1ccc2c(c1)NCCCC2` here?
Answer: Its Potency is “inactive”.

Question: Which Potency does the source give for `CC1(C)O[C@@H]2C[C@H]3[C@@H]4CCC5=CC(=O)C=C[C@]5(C)[C@H]4[C@@H](O)C[C@]3(C)[C@]2(C(=O)CO)O1` here?
Answer: The Potency was “inactive”.

Question: For `CN(C)C(=O)Nc1ccc(Oc2ccc(Cl)cc2)cc1`, which Potency is on record?
Answer: Its Potency is “inactive”.

Question: Which Potency does the source give for `Nc1ccc(S(=O)(=O)O)cc1` here?
Answer: The Potency was “inactive”.

Question: For `CCCOc1ccc(S(=O)(=O)N2CCN(CC)CC2)cc1-c1nc2c(CC)n(Cc3ccccn3)nc2c(=O)[nH]1`, which Potency is on record?
Answer: Its Potency is “inactive”.

Question: For `Oc1ccc(Nc2ccccc2)cc1`, which Potency is on record?
Answer: Its Potency is “inactive”.

Question: For `CCOC(=O)c1ccccc1OC`, which Potency is on record?
Answer: Its Potency is “inactive”.

Question: For `COc1cc2c(cc1OC)-c1cc(=Nc3c(C)cc(C)cc3C)n(C)c(=O)n1CC2`, which Potency is on record?
Answer: The Potency was 13.3 µM (active).

Question: For `Nc1ccc(S(=O)(=O)O)c(N)c1`, which Potency is on record?
Answer: Its Potency is “inactive”.

Question: Which Potency does the source give for `COc1ccccc1N=Nc1c(S(=O)(=O)O)cc2cc(S(=O)(=O)O)cc(NC(C)=O)c2c1O` here?
Answer: Its Potency is “inactive”.

Question: With `CC(=O)CC(c1ccc([N+](=O)[O-])cc1)c1c(O)c2ccccc2oc1=O` (stereo not given) as the compound, how does the Potency read?
Answer: The Potency was “inactive”.

Question: With `CCOC(=O)C(C)Oc1ccc(Oc2nc3ccc(Cl)cc3o2)cc1` (stereo not given) as the compound, how does the Potency read?
Answer: The Potency was “inactive”.

Question: With `CCCCC(=O)O[C@]1(C(=O)CO)[C@@H](C)C[C@H]2[C@@H]3CCC4=CC(=O)C=C[C@]4(C)[C@@]3(F)[C@@H](O)C[C@@]21C` as the compound, how does the Potency read?
Answer: Its Potency is “inactive”.

Question: Which Potency does the source give for `CCCCCCCCCCCC(=O)[O][Sn]([CH2]CCC)([CH2]CCC)[O]C(=O)CCCCCCCCCCC` here?
Answer: The Potency was “inactive”.

Question: For `c1ccc(COCc2ccccc2)cc1`, which Potency is on record?
Answer: Its Potency is “inactive”.

Question: With `CCCCC(CC)CNCC(CC)CCCC` (stereo not given) as the compound, how does the Potency read?
Answer: The Potency was “inactive”.

Question: Which Potency does the source give for `O=C(C(=O)c1ccccc1)c1ccccc1` here?
Answer: The Potency was “inactive”.

Question: With `CNC(=O)N(c1ccccc1)c1ccccc1` as the compound, how does the Potency read?
Answer: The Potency was “inactive”.

Question: With `CCCc1c(OCCCOc2ccc(OCC(=O)O)cc2)ccc(C(C)=O)c1O` as the compound, how does the Potency read?
Answer: Its Potency is “inactive”.

Question: Which Potency does the source give for `CC(=O)Nc1ccccc1C` here?
Answer: Its Potency is “inactive”.

Question: Which Potency does the source give for `COC(=O)c1cc(S(N)(=O)=O)ccc1OC` here?
Answer: Its Potency is “inactive”.

Question: Which Potency does the source give for `CN1C(=O)CC(C)(c2ccccc2)C1=O` (stereo not given) here?
Answer: The Potency was “inactive”.

Question: With `NC(=O)N(O)[C@@H]1C=C[C@H](Oc2cccc(Oc3ccc(F)cc3)c2)C1` as the compound, how does the Potency read?
Answer: Its Potency is 27.3 µM (active).

Question: For `CCOC(=O)[C@@H](C)Oc1ccc(Oc2nc3ccc(Cl)cc3o2)cc1`, which Potency is on record?
Answer: Its Potency is “inactive”.

Question: For `COc1cc2ncnc(Nc3ccc(F)c(Cl)c3)c2cc1OCCCN1CCOCC1`, which Potency is on record?
Answer: The Potency was “inactive”.

Question: For `CN1CCN(CCCN2c3ccccc3Sc3ccc(S(=O)(=O)N(C)C)cc32)CC1`, which Potency is on record?
Answer: The Potency was “inactive”.

Question: With `CC1=CC(=O)CC(C)(C)C1(O)/C=C/C(C)=C\C(=O)O` (stereo not given) as the compound, how does the Potency read?
Answer: Its Potency is “inactive”.

Question: For `CN(C)CCOC1=Cc2ccccc2Sc2ccc(Cl)cc21`, which Potency is on record?
Answer: Its Potency is “inactive”.

Question: Which Potency does the source give for `NC(=O)Nc1ccc(Cl)c(Cl)c1` here?
Answer: Its Potency is “inactive”.

Question: For `CCCC1C(CC)=CC(CC)=CN1c1ccccc1` (stereo not given), which Potency is on record?
Answer: Its Potency is “inactive”.

Question: For `Cc1nc2ccccn2c(=O)c1CCN1CCC(C(=O)c2ccc(F)cc2)CC1`, which Potency is on record?
Answer: The Potency was “inactive”.

Question: For `O=S1OCCO1`, which Potency is on record?
Answer: Its Potency is “inactive”.

Question: For `CCCCC(=O)O[C@]1(C(=O)CO)CC[C@H]2[C@@H]3CCC4=CC(=O)CC[C@]4(C)[C@H]3[C@@H](O)C[C@@]21C`, which Potency is on record?
Answer: The Potency was “inactive”.

Question: With `O=c1[nH]c2ccc(S(=O)CCN3CCC(Cc4ccc(F)cc4)CC3)cc2o1` (stereo not given) as the compound, how does the Potency read?
Answer: Its Potency is “inactive”.

Question: For `C[Si]1(C)O[Si](C)(C)O[Si](C)(C)O1`, which Potency is on record?
Answer: Its Potency is “inactive”.

Question: With `CC(C)CCCC(=O)O` as the compound, how does the Potency read?
Answer: The Potency was “inactive”.

Question: For `O=C1NCCN1`, which Potency is on record?
Answer: Its Potency is “inactive”.
